# Screening results as filed in PubChem BioAssay.
# VLA-4 inh: inhibition in a human VLA-4 binding assay | P13612 | VLA-4 expressing cells, ligand binding flow cytometry | inhibition, % (about 7 µM as worked out from the volumes in the protocol) | actives 0.2% (n = 330,000) | AID 2557; in the data active = inhibition above about 50%
# AHR activator: activates the human aryl hydrocarbon receptor; AHR-responsive luciferase reporter cells, luminescence; actives 2.5% (n = 320,000); activation, % at 5 µM; P35869; in the data active = activation above about 47%;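 note: 0% = vehicle wells and 100% = reference agonist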
# Target sequence (P35869 whole entry, looked up): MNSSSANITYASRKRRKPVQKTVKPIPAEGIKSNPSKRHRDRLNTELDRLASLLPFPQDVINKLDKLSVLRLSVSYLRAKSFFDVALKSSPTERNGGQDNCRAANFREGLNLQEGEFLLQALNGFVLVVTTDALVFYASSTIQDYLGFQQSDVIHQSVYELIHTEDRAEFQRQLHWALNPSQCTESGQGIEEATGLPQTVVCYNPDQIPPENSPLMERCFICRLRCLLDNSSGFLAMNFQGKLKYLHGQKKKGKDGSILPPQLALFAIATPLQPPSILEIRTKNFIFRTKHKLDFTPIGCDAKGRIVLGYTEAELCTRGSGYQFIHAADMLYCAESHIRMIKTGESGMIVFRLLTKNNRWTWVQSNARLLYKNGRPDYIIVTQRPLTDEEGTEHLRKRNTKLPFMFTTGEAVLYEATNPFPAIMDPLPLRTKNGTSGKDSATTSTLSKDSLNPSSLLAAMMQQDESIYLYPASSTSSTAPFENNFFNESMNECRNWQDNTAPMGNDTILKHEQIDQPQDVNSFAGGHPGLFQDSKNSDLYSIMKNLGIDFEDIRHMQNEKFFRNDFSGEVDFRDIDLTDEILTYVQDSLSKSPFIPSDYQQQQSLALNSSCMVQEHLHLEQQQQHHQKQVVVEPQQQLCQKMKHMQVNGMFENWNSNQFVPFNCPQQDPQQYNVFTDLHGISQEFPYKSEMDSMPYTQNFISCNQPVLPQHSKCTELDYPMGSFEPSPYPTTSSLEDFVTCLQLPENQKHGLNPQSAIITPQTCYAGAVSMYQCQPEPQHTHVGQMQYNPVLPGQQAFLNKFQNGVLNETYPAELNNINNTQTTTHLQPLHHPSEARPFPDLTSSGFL
# ALR inh: human ALR oxidase inhibition via reduced H2O2 | P55789 | purified ALR, DTT oxidation, H2O2 HRP-luminol luminescence | inhibition, % (concentration not given with the values) | actives 3.8% (n = 290,000) | AID 485317;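 active = mean replicate inhibition above about 79%, with every replicate also reaching it, limit read from the data; inconclusive = only one of the two criteria met; inactive = mean below limit and not every replicate reaching it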
# Mot1-301 SUMO: SUMOylation pathway inhibition by Mot1-301 growth rescue. S. cerevisiae Mot1-301 growth rescue, ATP luminescence, 38.5C; percent above DMSO median, 100 means doubled. growth rescue, % at 18.8 µM. actives 1% (n = 320,000). AID 2716;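 active = every valid replicate shows activation above 250% relative to neutral control wells; inactive = the rest, any valid replicate at or below 250%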;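 note: OY570 slx delta 5 strain wells were the positive control but not used for scaling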
# A1 inh: inhibitors of the anti-apoptotic protein A1, read as caspase activation; AID 2462; actives 0.066% (n = 330,000); MEF A1-2A-BIM cells, Caspase-Glo 3/7 luminescence, 3 h; percent of clofoctol response, vehicle zero; caspase activation, % (no concentration beside the values);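 active = over half of replicate activation scores above 10%, or exactly half above 10 with the replicate mean above 10; inconclusive = replicate mean below 10 yet half the replicates above 10; inactive = over half of replicates below 10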
# Efflux pump mplx: inhibitors of Candida antifungal efflux pumps expressed in yeast | S. cerevisiae Candida pump triplex, Nile Red efflux | inhibition, % at 10 µM | actives 0.44% (n = 330,000) | AID 485275;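 active = plate passing quality check with inhibition over a set limit, or well fluorescence over plate mean plus 4 SD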;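 note: Nile Red retained in pooled yeast measured as flow cytometry median fluorescence; 0% = buffer negative control and 100% = Enniatin B positive control; higher means more Nile Red kept so more efflux inhibition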
# Numbers without * were called inactive; ? = inconclusive; / = no result given. Only some compounds are listed: those with a hit (about 7.2% of all), similar ones and a draw of the others.
SMILES,VLA-4 inh,AHR activator,ALR inh,Mot1-301 SUMO,A1 inh,Efflux pump mplx
COc1ccccc1NC(=O)Nc1sccc1-c1nc2ccccc2s1,-36,33,7,-28,0,0
Cc1oc(-c2ccc(Cl)cc2)nc1CS(=O)CC(=O)NCCCN1CCCC(C)C1 (stereo not given),0,-1,99*,73,0,0
CS(=O)(=O)N(CC(=O)NCc1ccccc1)Cc1ccc(Cl)cc1,-7,-2,/,/,/,0
CC(=O)N1CCN(c2ccc(Nc3nc(C)nc4c3oc3ccccc34)cc2)CC1,13,5,96*,-4,1,0
CSCC(O)Cn1ncc2ccccc2c1=O (stereo not given),7,0,-8,372,1,0
CCNC(=S)NN(c1ccccc1)c1ccccc1,-7,-1,98*,-9,0,0
COc1cccc(-c2nnc3n2N=C(c2cc(OC)ccc2OC)CS3)c1,0,59*,-4,645,0,0
CCCCc1c(O)nc(SCC(=O)c2ccccc2)n(-c2ccccc2C)c1=O,-3,1,97*,13,1,0
CCOCCCNC(=O)C(c1ccc(C)cc1)N(Cc1cccs1)C(=O)c1ccccn1 (stereo not given),-4,1,0,17,0,0
O=C1CCCCN1CCc1c[nH]c2ccccc12,5,-2,87*,-3,1,0
O=C(O)c1ccc(-c2nc(-c3ccccc3)cs2)cc1,6,11,95*,-8,-7,0
C/C(=N\NC(=O)c1ccncc1)c1ccc(N(C)C)cc1,-3,6,91*,-14,1,0
Cn1c(=O)c(=O)n(C)c2cc(S(=O)(=O)CCC(=O)NCc3ccccc3)ccc21,0,1,99*,-9,0,0
CCCC(=O)Nc1c(-c2ccccc2)c(=O)c(C)nn1-c1ccc(C)cc1,17,0,-2,-14,1,0
Cc1cccc(NC(=O)CCC(=O)N/N=C/c2ccco2)c1,6,3,-5,710,0,0
C=CCn1c(SCC(=O)c2c(N)n(C)c(=O)n(C)c2=O)nnc1-c1ccoc1C,7,-2,-13,2,0,0
O=C(O)CCNC(=O)C12CC3CC(CC(C3)C1)C2,-4,-2,-8,13,1,0
Nc1ccc(N(CCO)CCO)cc1,-35,5,97*,-11,0,0
CN(C)c1ccc(NC(=O)Nc2csc3ccccc23)cc1,18,72*,/,7,0,0
COC(=O)CCCC1=CC2=CC(=O)C(C)(OC(=O)c3cccs3)C(=O)C2=CN1CCCCO (stereo not given),28,1,/,-1,1,0
Cc1cnc(C(=O)OCC(=O)Nc2oc(-c3ccccc3)c(-c3ccccc3)c2C#N)cn1,1,5,97*,5,0,0
Cc1ccc(S(=O)(=O)NCC(=O)NCC2CCCCC2)cc1C,3,1,97*,0,0,0
CCC(=O)c1cn(CC(=O)Nc2ccccc2)c2ccccc12,13,16,/,-11,0,0
CN1C(=O)C2(Oc3ccccc3C3CC(c4ccccc4)=NN32)c2ccccc21 (stereo not given),-4,54*,-6,62,0,1
O=C(CCN1C(=O)c2cccc3cccc(c23)C1=O)N1CCOCC1,-8,-7,1,/,2,0
SMILES,VLA-4 inh,AHR activator,ALR inh,Mot1-301 SUMO,A1 inh,Efflux pump mplx
CC1(C(=O)O)COC(c2ccc([N+](=O)[O-])cc2)OC1 (stereo not given),-11,0,-15,-2,0,0
CCn1c(-c2ccco2)n[nH]c1=S,-8,-1,73,6,-1,0
Cc1[nH][nH]c(=O)c1N=Nc1ccc(Cl)cc1,-3,51*,-2,/,-4,-1
Cc1nn(C(C)C(=O)N2CCc3ccccc32)c(C)c1[N+](=O)[O-] (stereo not given),2,63*,/,5,0,0
O=C(Nc1ccccc1)c1ccc(NCCc2ccccc2)c([N+](=O)[O-])c1,2,50*,2,3,1,0
CCn1nc(NC(=O)c2ccco2)c2cc3cc(C)ccc3nc21,4,53*,18,-4,1,0
CC(=O)Oc1ccc(N2C(=O)C3C4C=CC(CO)(O4)C3C2=O)cc1 (stereo not given),-7,1,49,32,-2,0
